The values below come from PubChem BioAssay (EPA / NIEHS).

Inconclusive results are not listed. Calls of active or inactive are those of the source. The calls were made as follows: active = hit-call score of the fitted dose curve at least 0.9, where 1 is the maximum; inconclusive = response in the unintended direction; inactive = score below 0.9.

Chain of Muscarinic acetylcholine receptor M2 (Homo sapiens) (P08172 whole entry, looked up): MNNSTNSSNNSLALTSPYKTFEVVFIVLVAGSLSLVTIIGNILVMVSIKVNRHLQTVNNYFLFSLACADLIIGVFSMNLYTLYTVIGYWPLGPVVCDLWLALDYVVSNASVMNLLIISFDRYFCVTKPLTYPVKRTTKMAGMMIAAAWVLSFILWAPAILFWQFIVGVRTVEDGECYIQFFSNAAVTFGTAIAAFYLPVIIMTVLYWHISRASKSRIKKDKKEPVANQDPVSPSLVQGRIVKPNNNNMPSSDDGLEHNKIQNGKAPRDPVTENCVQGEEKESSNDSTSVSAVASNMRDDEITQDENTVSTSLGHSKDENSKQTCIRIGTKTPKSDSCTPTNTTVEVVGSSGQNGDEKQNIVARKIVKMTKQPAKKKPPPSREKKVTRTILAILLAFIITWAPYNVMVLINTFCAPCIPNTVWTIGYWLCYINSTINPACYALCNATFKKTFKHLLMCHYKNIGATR
Chain of human Neurokinin, NK2 Receptor, TACR2 (gene 6865) (P21452 whole entry, looked up): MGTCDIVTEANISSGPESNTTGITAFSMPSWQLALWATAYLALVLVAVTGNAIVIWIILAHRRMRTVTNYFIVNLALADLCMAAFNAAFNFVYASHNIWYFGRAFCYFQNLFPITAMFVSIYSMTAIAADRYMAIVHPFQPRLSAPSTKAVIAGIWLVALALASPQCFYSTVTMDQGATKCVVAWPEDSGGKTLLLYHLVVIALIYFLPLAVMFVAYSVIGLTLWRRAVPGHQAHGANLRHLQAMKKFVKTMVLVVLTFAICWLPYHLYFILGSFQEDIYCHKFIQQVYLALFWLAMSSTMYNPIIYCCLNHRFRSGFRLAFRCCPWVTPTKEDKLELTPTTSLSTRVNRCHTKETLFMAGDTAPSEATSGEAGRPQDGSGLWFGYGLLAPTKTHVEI

The target of the first assay is D(1A) dopamine receptor (Homo sapiens) (UniProt P21728). The assay can be described thus: NVS_GPCR_hDRD1: NovaScreen (NVS) G Protein-Coupled Receptor Assay for human Dopamine Receptor D1 (DRD1) (AID 2283269). The essentials: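 Radioligand displacement binding on membranes/protein extracted from HEK293 expressing human D1, cell-free; read 1 h after dosing by filter-based scintillation counting. Primary screen in duplicate at 25 uM, actives followed up in concentration series; signal loss versus DMSO baseline.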
Chain of D(1A) dopamine receptor (Homo sapiens) (P21728 whole entry, looked up): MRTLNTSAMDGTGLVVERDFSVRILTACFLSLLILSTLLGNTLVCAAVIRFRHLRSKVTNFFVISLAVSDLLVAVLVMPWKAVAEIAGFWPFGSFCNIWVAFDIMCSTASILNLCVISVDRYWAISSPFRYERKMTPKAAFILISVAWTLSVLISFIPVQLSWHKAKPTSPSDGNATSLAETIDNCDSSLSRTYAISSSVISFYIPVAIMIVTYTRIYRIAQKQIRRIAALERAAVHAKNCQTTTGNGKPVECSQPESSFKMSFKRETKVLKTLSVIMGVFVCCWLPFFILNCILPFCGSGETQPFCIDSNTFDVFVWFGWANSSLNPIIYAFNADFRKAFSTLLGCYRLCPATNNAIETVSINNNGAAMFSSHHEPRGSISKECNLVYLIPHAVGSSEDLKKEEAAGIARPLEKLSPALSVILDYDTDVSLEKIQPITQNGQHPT
For the compound `Oc1ccccc1Br`, the result was inactive. Usually AC50 stands for the concentration giving half of the maximal activity seen. Consider `CC(C)Nc1ccc(Nc2ccccc2)cc1`, for which the AC50 is 25 µM (active).

For `COP(N)(=S)OC`, the outcome was inactive. With `CSC(C)(C)C=NO`, the outcome was inactive. Turning to `O=c1ssc(Cl)c1Cl`, the AC50 was 1.21 µM (active). With `N#Cc1c(-c2ccc(Cl)cc2)[nH]c(C(F)(F)F)c1Br`, the compound was called inactive.

As for `CCOP(=S)(Oc1ccc([N+](=O)[O-])cc1)c1ccccc1` (stereo unspecified), the outcome was inactive. Still for that read-out and setting: under `Nc1ccc([N+](=O)[O-])cc1Cl` stands “inactive”.

The target of another assay is Muscarinic acetylcholine receptor M2 (Homo sapiens) (UniProt P08172). The assay can be described thus: NVS_GPCR_hM2: NovaScreen (NVS) G Protein-Coupled Receptor Assay for human Muscarinic, M2 Receptor (AID 2283273). Summed up:
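Cell-free radioligand binding using membranes from CHO cells expressing the receptor; filter-based scintillation counting after 1 hour of compound exposure. Loss of specific binding relative to DMSO baseline; primary screen at 25 uM in duplicate, actives then run in concentration series.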
`CC(C)Nc1ccc(Nc2ccccc2)cc1`: the AC50 was 2.71 µM (active). With `CSC(C)(C)C=NO`, the outcome was inactive. For `CC(C)(C)OOC(C)(C)C`, the result was inactive. Same read-out and setting: with `CCC(C)(C)c1ccc(O)cc1` the entry was “inactive”.

The target in a further assay is human Neurokinin, NK2 Receptor, TACR2 (gene 6865) (UniProt P21452). Briefly: NVS_GPCR_hNK2: NovaScreen (NVS) G Protein-Coupled Receptor Assay for human Neurokinin, NK2 Receptor (AID 2283278).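 Also: actives reduce bound radioligand signal relative to DMSO baseline.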 The essentials:
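Radioligand binding on membranes from CHO cells expressing receptor, filter-based scintillation read 4 h after dosing. Initial duplicate screen at 25 uM, actives in concentration series; loss of signal versus DMSO.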
With `CCOP(=S)(OCC)SCn1nnc2ccccc2c1=O`, the result was inactive. Consider `CC(C)Nc1ccc(Nc2ccccc2)cc1`, for which the AC50 is 20 µM (active). With `CCOP(=S)(OCC)SCSc1ccc(Cl)cc1`, the call was inactive. `CCCCCCCc1ccc(O)cc1`: the result was inactive. In the case of `CSC(C)(C)C=NO`, the result was inactive. Turning to `Cn1[nH]nnc1=S`, the compound was classed as inactive. For `CC(C)(C)c1ccccc1OP(=O)(Oc1ccccc1)Oc1ccccc1`, the concentration at half-maximal activity (AC50) was 17.2 µM (active).

Take `O=S1(=O)OCC2C(CO1)C1(Cl)C(Cl)=C(Cl)C2(Cl)C1(Cl)Cl` (stereo unspecified): the compound was classed as inactive. With `Cc1cc(C)c(C(=O)P(=O)(c2ccccc2)c2ccccc2)c(C)c1`, the AC50 was 0.367 µM (active).
